PostGolgi ctrl = growth inhibition of yeast control strain, primary screen, counter-screen for post-Golgi transport modulator project; hit rate 5% among 98,000; inhibition, % at 10 µM; efflux-deficient yeast background strain, growth absorbance A615, 16 h
CYP2C19 act = human CYP2C19 activators, primary screen, biochemical, luminescence; Cytochrome P450 2C19 (Homo sapiens), P33261; activation factor at 5 µM; recombinant CYP2C19, luciferin-H EGE luminescence; stronger effect = higher value; 0 = fully inhibited enzyme, 1 = untreated enzyme; AID 1025, 2008; 96,000 tested, under 10 active;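 active means activation factor of at least 2 at 5 µM in the primary screen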;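 further: 0 = wells with 2.5 mM tranylcypromine and 1 = vehicle-only wells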
Target sequence (P33261 whole entry, looked up): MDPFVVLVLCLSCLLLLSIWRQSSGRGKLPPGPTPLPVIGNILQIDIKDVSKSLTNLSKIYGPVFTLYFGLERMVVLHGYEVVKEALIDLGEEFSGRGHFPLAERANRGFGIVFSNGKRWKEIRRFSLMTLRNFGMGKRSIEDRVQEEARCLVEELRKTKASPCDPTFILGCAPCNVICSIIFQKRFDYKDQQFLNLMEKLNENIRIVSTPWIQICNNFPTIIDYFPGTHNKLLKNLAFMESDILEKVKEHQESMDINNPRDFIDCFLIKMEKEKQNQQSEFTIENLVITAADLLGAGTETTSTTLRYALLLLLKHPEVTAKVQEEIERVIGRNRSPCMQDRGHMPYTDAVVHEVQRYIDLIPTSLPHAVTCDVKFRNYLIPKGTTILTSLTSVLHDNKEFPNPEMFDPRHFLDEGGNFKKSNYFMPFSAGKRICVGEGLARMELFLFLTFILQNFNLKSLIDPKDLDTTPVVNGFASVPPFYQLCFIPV
CYP2C19 inhib = blockers of cytochrome P450 2C19 activity – biochemical, luminescence, ADME assay, primary screen; P33261; CYP2C19 Supersomes, luciferin-H EGE luminescence, 30 min; inhibition, % at 5 µM; hit rate 21% among 96,000;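 active means CYP2C19 inhibition above a set limit at 5 µM in the primary screen, cut at about 50% in these data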;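 further: plate controls were negative control wells for no effect and 2.5 mM tranylcypromine positive control for full effect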
CYP2C9 inhib = blockers of cytochrome P450 2C9 activity – biochemical, luminescence, ADME assay, primary screen; AID 777, 2007; P11712; hit rate 20% among 96,000; inhibition, % at 5 µM; CYP2C9 Supersomes, luciferin-H conversion;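 active means blocking of liver enzyme CYP2C9 beyond about 50% at 5 µM, limit read from the data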
CYP2C9 activ = human CYP2C9 activators, primary screen, biochemical, luminescence | recombinant CYP2C9, luciferin-H conversion; stronger effect = higher value; factor 1 = untreated enzyme, 0 = blocked | hit rate 1.4% among 96,000 | activation factor at 5 µM;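 active means activation factor of 2 or more for CYP2C9 at a 5 µM dose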;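 further: 0 = sulfaphenazole-blocked wells and 1 = vehicle-only wells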
PostGolgi yeast = phenotypic screen on post-Golgi transport, primary screen. post-Golgi transport phenotypic cell assay. inhibition, % at 10 µM. hit rate 0.9% among 98,000. AID 739, 2007;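 further: yeast cells grown in 1536-well plates; yeast grown about 18 h at 30C before absorbance read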
* = called active by the depositor; . = no result shown. These entries were drawn from the full list. Unless noted, no stated cut-off is given here; in the data, active means inhibition above about 30%; inactive means the rest.

SMILES	PostGolgi ctrl	CYP2C19 act	CYP2C19 inhib	CYP2C9 inhib	CYP2C9 activ	PostGolgi yeast
CCSC1=C(C#N)C(c2cccc(Br)c2)CC(=O)N1 (centres undefined)	9	0.6	44	29	0.7	0
COCCNC(=O)C1CCC(=O)N(c2ccc(OC)cc2)C1c1ccc(OC)c(OC)c1 (centres undefined)	30	1	2	-2	1	0
COc1ccc(OC)c(C(C)NC(=O)c2ccco2)c1 (centres undefined)	20	0.2	82*	66*	0.3	-8
Cc1nc(NC(=O)c2cc3c(C)nn(-c4ccccc4)c3s2)sc1C(=O)Nc1ccccc1	-8	0.6	38	59*	0.4	-11
CC1CC(C)CN(CCCNC(=O)C2CCCN(c3nnc(N4CCCC4=O)s3)C2)C1 (centres undefined)	-1	1.1	-13	-15	1.1	-8
CC(C)C(C)(C#N)NC(=O)CSc1nc2scc(-c3ccco3)c2c(=O)n1-c1ccccc1 (centres undefined)	18	0.8	24	55*	0.5	-8
Cc1cc(N(C)C)c(C#N)c(N2CCOCC2)n1	9	1	-4	-17	1.2	1
CCOc1ccc(S(=O)(=O)N(CCO)CCO)cc1-c1nc2c(C(C)(C)C)nn(C)c2c(=O)[nH]1	5	1.1	-7	59*	0.4	1
Cc1ccc(NC(=O)CCC(=O)n2nc(C)cc2C)c(C)c1	2	1.1	-5	-24	1.2	0
O=C(Nc1nc2ccccc2[nH]1)c1ccc(Cl)c(S(=O)(=O)N2CCCC2)c1	19	0.6	43	33	0.7	-5
Cc1cc(=O)n2[nH]c(-c3ccc(F)cc3)cc2n1	1	0.8	15	-3	1	6
Cc1ccccc1-c1noc(-c2ccccc2C(=O)N2CCCC2)n1	21	0.4	63*	84*	0.2	-2
CCc1ccc(CN2CCN(S(=O)(=O)Cc3ccccc3)CC2)cc1	-6	0.8	18	1	1	9
CCSC1=C(C#N)C(c2ccc(OC)c(OC)c2)CC(=O)N1 (centres undefined)	8	0.4	63*	27	0.7	-1
CCN(CC)CCN(CC)Cc1ccccc1Br	0	1	5	-4	1	-1
COc1ccc(OC)c(S(=O)(=O)N2CCC(C(=O)Nc3ccc(C)c(C)c3)CC2)c1	0	0.7	29	-145	2.5*	3
CCOc1cc(C(=O)N2CCN(c3ccc(C(C)=O)cc3)CC2)cc(OCC)c1OCC	6	1	4	17	0.8	0
CCCn1c(SCC(=O)Nc2sc(C)c(C)c2C(=O)OC)nc2c1c(=O)n(C)c(=O)n2C	.	0.8	16	12	0.9	.
CCOC(=O)C1CCCN(C(=O)c2ccc(CS(=O)(=O)c3ccc(C)cc3)o2)C1 (centres undefined)	3	0.9	11	83*	0.2	0
O=C(Nc1ccc(Cl)cc1)N[C@@H]1c2c(ccc3ccccc23)OC[C@@H]1CO	11	0.8	18	43	0.6	-9
COc1ccccc1CN(Cc1cc2cc(C)ccc2[nH]c1=O)Cc1nnnn1Cc1ccco1	11	0	99*	98*	0	0
CC(C)n1nnnc1C(c1ccc(F)cc1)N1CCN(C2CCCC2)CC1 (centres undefined)	-3	1	2	-10	1.1	2
CCOC(=O)c1ccccc1NC(=O)Cn1c(-c2nonc2N)nc2ccccc21	29	0.2	76*	92*	0.1	4
CC1CN(S(=O)(=O)c2ccccc2)CC(C)O1 (centres undefined)	-1	0.7	34	0	1	-1
CCOc1ccc(NC(=O)Cn2nnc(C(=O)NCc3ccco3)c2N)cc1	15	1	0	7	0.9	-5
SMILES	PostGolgi ctrl	CYP2C19 act	CYP2C19 inhib	CYP2C9 inhib	CYP2C9 activ	PostGolgi yeast
CCCCNC(=O)CSc1nnc(-c2c[nH]c3ccccc23)n1CC1CCCO1 (centres undefined)	10	0.5	53*	44	0.6	2
Cc1ccc(OCc2nc(C#N)c(NCc3ccco3)o2)cc1	27	0.1	90*	100*	0	1
Cc1c(Cl)cccc1NC(=O)CC1NCCNC1=O (centres undefined)	-2	1.1	-7	-5	1.1	0
CCc1c(C)[nH]n(-c2ccc(Oc3ccccc3)c(S(=O)(=O)O)c2)c1=O	2	1.1	-6	8	0.9	0
Cc1cccc(N2C(=O)N(c3ccccc3C)C3CS(=O)(=O)CC32)c1 (centres undefined)	3	0.7	27	12	0.9	7
CC1=Nn2c(nnc2-c2cccs2)SC1	5	0.9	8	22	0.8	6
O=C(c1cccc(S(=O)(=O)N2CCCC2)c1)N1CCN(c2ccccc2F)CC1	10	0.1	93*	80*	0.2	-1
O=C(Cn1nnc(-c2ccccc2NC(=O)c2ccccc2F)n1)NCc1ccco1	4	0.9	9	49	0.5	-2
O=C(CSCCNS(=O)(=O)c1ccccc1)Nc1ccccc1	22	0.1	92*	50	0.5	2
CCC(C)NS(=O)(=O)c1ccc(NS(C)(=O)=O)cc1 (centres undefined)	19	1	1	-10	1.1	48*
CCCCNC(=O)c1cc2n(n1)C(C(F)(F)F)CC(c1ccccc1)N2 (centres undefined)	35*	0.9	5	19	0.8	1
COc1cc(-c2noc(CCCC(=O)NCc3ccco3)n2)cc(OC)c1OC	1	.	.	.	.	2
COc1ccc(C(C)=O)cc1CSCCC#N	3	0.9	8	3	1	-3
Cc1ccccc1OCCCCn1cnc2ccccc21	36*	0.4	61*	35	0.7	5
Cc1csc(NC(=O)C2CCN(C(=O)CSc3nnc(C)n3Cc3ccccc3)CC2)n1	5	0.6	36	43	0.6	12
CCc1nc(SCC(=O)Nc2ccccc2C(=O)OC)n[nH]1	26	0.6	36	-59	1.6	0
O=C1c2ccccc2CC1Sc1nnc(-c2ccncc2)o1 (centres undefined)	-9	0	96*	87*	0.1	5
O=C(NCc1ccco1)c1ccc(C(=O)NCc2ccco2)s1	9	1	5	33	0.7	2
O=C(CCn1c(=O)sc2ccccc21)NCc1ccccc1	-13	0.2	80*	-90	1.9	-2
CCCCC(=O)OCCNC(=O)c1cc2ccccc2oc1=O	6	0.4	59*	32	0.7	23
COc1cc(CNc2ccc3[nH]c(=O)[nH]c3c2)ccc1OCC(=O)NC(C)(C)C	0	0.8	21	38	0.6	0
CCNC(=O)c1ccc2c(c1)S(=O)(=O)c1ccccc1C2=O	3	0.8	22	22	0.8	-6
COc1ccc(S(=O)(=O)n2cnc3cc(C)c(C)cc32)cc1C	14	0.5	50	44	0.6	1

Source: PubChem BioAssay (several laboratories)
